Test [1] in a line: APR_HepG2_CellLoss_72hr: Apredica 72-hour HepG2 Assay for Cell Loss (AID 2282915). The conditions noted are these: high-content imaging. A digest of the protocol:
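HepG2 cells exposed 72 h to compound at 0.39–200 uM (10 concentrations, duplicate) in 0.5% DMSO. Fixed with 3.7% formaldehyde and Hoechst 33342-stained. Imaged at 20x; nuclear count gives cell number, fitted bidirectionally versus DMSO.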

Test [2] is described as follows: APR_HepG2_P-H2AX_72hr: Apredica 72-hour HepG2 Assay for H2AX Phosphorylation (AID 2282916).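 Note: phospho-histone H2A.x immunostain intensity per cell marking DNA damage.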 The conditions noted are these: imaging, actives raise or lower the signal. In short, it runs like this: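 Phospho-histone H2A.x immunofluorescence, multiplexed with Hoechst and c-Jun, quantified by high-content imaging. Compounds applied to HepG2 for 72 h across ten concentrations (0.39–200 uM, 0.5% DMSO), in duplicate; DMSO baseline.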

Test [3] is described as follows: APR_HepG2_MitoMembPot_72hr: Apredica 72-hour HepG2 Assay for Mitochondrial Membrane Potential (AID 2282917). The conditions noted are these: imaging, actives raise or lower the signal. In short, it runs like this: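 HepG2 cells dosed 72 hr with compound at 0.39–200 uM in duplicate, 0.5% v/v DMSO final. Mitochondria stained with 250 nM MitoTracker Red CMXRos for 30 min before formaldehyde fixation, imaged by high-content fluorescence; bidirectional fit versus DMSO.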

Test [4] in a line: APR_HepG2_MitoticArrest_72hr: Apredica 72-hour HepG2 Assay for Mitotic Arrest (AID 2282918). The conditions noted are these: high-content imaging, actives raise or lower the signal. A digest of the protocol:
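HepG2, 72 hr exposure, 0.39–200 uM in duplicate, 0.5% v/v DMSO final. Formaldehyde-fixed, Triton-permeabilized, anti-phospho-histone H3/FITC plus Hoechst. ArrayScan imaging at 20x; curves fit bidirectionally against DMSO baseline.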

The nature of test [5]: APR_HepG2_MicrotubuleCSK_72hr: Apredica 72-hour HepG2 Assay for Microtubule CSK Stabilty (AID 2282919). The conditions noted are these: HepG2 microtubule cytoskeleton, high-content imaging, actives raise or lower the signal. A digest of the protocol: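 HepG2, 72 hr cmpd exposure, 0.39–200 uM (10 pts, duplicate), 0.5% DMSO. 3.7% formaldehyde fix, 0.5% Triton perm, anti-alpha-tubulin/Cy5 plus Hoechst. HCS fluorescence intensity; bidirectional fit vs DMSO baseline; taxol as positive control.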

The nature of test [6]: APR_HepG2_P-H2AX_24hr: Apredica 24-hour HepG2 Assay for H2AX Phosphorylation (AID 2282920). The conditions noted are these: high-content imaging, actives raise or lower the signal. In short, it runs like this: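 HCS fluorescence imaging of phospho-H2A.x immunostain (with Hoechst 33342 nuclear counterstain) in HepG2 after 24 hr compound exposure; 10 concentrations, 0.39–200 uM, duplicate wells, 0.5% v/v DMSO. Gain or loss of signal fitted relative to DMSO baseline.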

Test [7] in a line: APR_HepG2_StressKinase_72hr: Apredica 72-hour HepG2 Assay for Stress Kinase (AID 2282921). To be noted: HepG2 stress kinase (phospho-c-Jun) imaging, actives raise or lower the signal. A digest of the protocol: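 Stress kinase signal is phospho-c-Jun immunofluorescence (1:500 primary, Cy3 secondary) in fixed, permeabilized human HepG2 cells imaged at 20x. Exposure lasted 72 hr over ten concentrations from 0.39 to 200 uM, 0.5% DMSO, in duplicate. Bidirectional fit versus DMSO.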

Test [8] in a line: APR_HepG2_MitoMass_72hr: Apredica 72-hour HepG2 Assay for Mitochondrial Mass (AID 2282924).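 Note: MitoTracker Red CMXRos stain intensity per cell imaged as mitochondrial mass.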 To be noted: high-content imaging, actives raise or lower the signal. In short, it runs like this: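 Read-out: MitoTracker Red fluorescence intensity from automated imaging (20x, six fields per well) in human HepG2 liver cells. Dosing ran 72 hr, 0.39–200 uM, 0.5% DMSO; bidirectional curve fitting versus DMSO baseline.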

A short description of test [9]: APR_HepG2_NuclearSize_72hr: Apredica 72-hour HepG2 Assay for Nuclear Size (AID 2282925). The conditions noted are these: high-content imaging, actives raise or lower the signal. A digest of the protocol:
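Read-out: nuclear diameter from Hoechst 33342 images (ArrayScan, 20x, six fields/well), via cell-cycle image analysis. HepG2 were dosed 0.39–200 uM for 72 hr in 0.5% DMSO. Bidirectional fit relative to DMSO.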

Test [10] is described as follows: ATG_CRE_CIS: Attagene CIS-FACTORIAL HepG2 Assay for human cAMP Responsive Element (CRE) binding protein 3 (AID 2282926). To be noted: HepG2 CRE cis-reporter, Attagene multiplexed mRNA; actives raise or lower the signal. A digest of the protocol: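 Readout: fluorescently labelled reporter transcripts resolved by capillary electrophoresis after RT-PCR, taken 24 h post-dosing in transfected HepG2. Endogenous transcription factor activity drives each cis-element reporter; gain or loss of signal fitted relative to DMSO control.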

Test [11] addresses CCAAT/enhancer-binding protein beta (Homo sapiens) (UniProt P17676). Briefly: ATG_C_EBP_CIS: Attagene CIS-FACTORIAL HepG2 Assay for human CCAAT/Enhancer Binding Protein (C/EBP) beta (AID 2282927). To be noted: HepG2 Attagene cis-factorial transcription factor reporter; actives raise or lower the signal. In short, it runs like this:
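HepG2, transient MRTU transfection, 24 h treatment. RT-PCR plus CE fluorescence; DMSO negative control, bidirectional fit.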

Test [12] is described as follows: ATG_CMV_CIS: Attagene CIS-FACTORIAL HepG2 Assay for human CMV (Internal Marker) (AID 2282928).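 Note: endpoint acts as a background internal control marker rather than a target.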 To be noted: HepG2 CMV promoter reporter, transcription factor profiling; actives raise or lower the signal. In short, it runs like this:
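Fluorescence intensity of RT-PCR-derived reporter fragments, resolved by capillary electrophoresis, gives the signal. HepG2 liver cells bearing transfected cis-element reporters were treated 24 h; activity in either direction was fit relative to DMSO-treated controls.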

Test [13] can be described thus: ATG_DR4_LXR_CIS: Attagene CIS-FACTORIAL HepG2 Assay for human Liver X Receptor (LXR), DR4 submotif (AID 2282929). The conditions noted are these: HepG2 Attagene DR4 cis-reporter, mRNA transcription; actives raise or lower the signal. In short, it runs like this:
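The endpoint is DR4-element-driven reporter transcripts after 24 h chemical exposure of transfected HepG2 cells. These were measured via RT-PCR and capillary electrophoresis, and gain or loss of signal was fitted relative to DMSO controls.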

The target in test [14] is Aryl hydrocarbon receptor (Homo sapiens) (UniProt P35869). Briefly: ATG_Ahr_CIS: Attagene CIS-FACTORIAL HepG2 Assay for human Aryl Hydrocarbon Receptor (Ahr) (AID 2282930). To be noted: HepG2 AhR cis-factorial reporter transcription; actives raise or lower the signal. In short, it runs like this:
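Endogenous factor activity is tracked through cis-promoter reporter units transfected into HepG2 cells. Transcript levels at 24 h are read by fluorescent RT-PCR and capillary electrophoresis, with activity in either direction scored relative to DMSO.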

Test [15] is described as follows: ATG_AP_1_CIS: Attagene CIS-FACTORIAL HepG2 Assay for human Activator Protein 1 (AP-1) (AID 2282931). To be noted: HepG2 Attagene cis-factorial AP-1 reporter mRNA; actives raise or lower the signal. In short, it runs like this: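 Readout is reporter transcript level from endogenous transcription factor activity, quantified by RT-PCR with fluorescent primer extension and capillary electrophoresis. Transiently transfected HepG2 cells, 24 h exposure. Curves fitted both directions versus DMSO.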

Test [16] in a line: ATG_AP_2_CIS: Attagene CIS-FACTORIAL HepG2 Assay for human Activator Protein 2 (AP-2) (AID 2282932). The conditions noted are these: HepG2 AP-2 cis-reporter, Attagene transcription factor profiling; actives raise or lower the signal. A digest of the protocol: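 Liver-derived HepG2 line, cis-reporter system measuring endogenous factors; 24 h dosing; reporter mRNA detected by fluorescent RT-PCR and capillary electrophoresis.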

Test [17] is described as follows: ATG_BRE_CIS: Attagene CIS-FACTORIAL HepG2 Assay for human Bone Morphogenetic Protein (BMP) Response Element (BRE) (AID 2282933). To be noted: HepG2 BMP response element reporter, Attagene transcription factor profiling; actives raise or lower the signal. In short, it runs like this: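 A HepG2 multiplex reporter system measured inducible reporter mRNA 24 h post-dosing. Detection: RT-PCR, 6-FAM primer extension, HpaI digestion, capillary electrophoresis. Activity fitted bidirectionally relative to DMSO.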

In test [18] the target is Retinoic acid receptor alpha (Homo sapiens) (UniProt P10276). Briefly: ATG_DR5_RAR_CIS: Attagene CIS-FACTORIAL HepG2 Assay for human Retinoic Acid Receptor Alpha (RARE), DR5 submotif (AID 2282934). To be noted: HepG2 Attagene cis-factorial RARE DR5 reporter, mRNA; actives raise or lower the signal. A digest of the protocol: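 After 24 h of chemical exposure, transiently transfected HepG2 cells were lysed for total RNA; the DR5-regulated reporter transcript was quantified via RT-PCR and capillary electrophoresis, with activity fitted bidirectionally against DMSO.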
Chain of Retinoic acid receptor alpha (Homo sapiens) (P10276 whole entry, looked up): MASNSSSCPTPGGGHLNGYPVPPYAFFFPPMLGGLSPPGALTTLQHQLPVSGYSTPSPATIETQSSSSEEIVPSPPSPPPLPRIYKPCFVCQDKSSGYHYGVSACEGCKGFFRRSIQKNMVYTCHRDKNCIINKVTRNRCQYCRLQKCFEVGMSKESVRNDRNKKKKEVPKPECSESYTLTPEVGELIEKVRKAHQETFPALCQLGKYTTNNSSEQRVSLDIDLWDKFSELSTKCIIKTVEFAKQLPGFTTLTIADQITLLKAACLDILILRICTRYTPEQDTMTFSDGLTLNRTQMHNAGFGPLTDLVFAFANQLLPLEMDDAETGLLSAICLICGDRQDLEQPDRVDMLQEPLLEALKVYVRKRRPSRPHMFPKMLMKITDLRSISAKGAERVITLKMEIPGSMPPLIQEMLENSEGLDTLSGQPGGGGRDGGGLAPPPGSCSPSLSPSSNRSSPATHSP

Test [19] in a line: APR_HepG2_p53Act_72hr: Apredica 72-hour HepG2 Assay for p53 Activation (AID 2282923).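 Note: average cellular p53 protein immunofluorescence intensity in HepG2 cells.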 The conditions noted are these: high-content imaging, actives raise or lower the signal. A digest of the protocol: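 After 72 h with compound (ten points, 0.39 to 200 uM, final DMSO 0.5% v/v), fixed HepG2 cells were labelled with sheep anti-p53 and Hoechst 33342 and imaged; gain or loss versus DMSO scored.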

Test [20] can be described thus: APR_HepG2_StressKinase_24hr: Apredica 24-hour HepG2 Assay for Stress Kinase (AID 2282922). The conditions noted are these: HepG2 stress kinase (phospho-c-Jun) imaging, actives raise or lower the signal. A digest of the protocol: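 Read-out: phospho-c-Jun immunofluorescence (Cy3 secondary) quantified by high-content imaging at 20x, nuclei defined by Hoechst 33342. Human HepG2 liver cells dosed 24 hr, 0.39–200 uM, DMSO 0.5% v/v; gain or loss of signal fitted relative to DMSO.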

The structures appear in SMILES notation. Activity calls are given as the source filed them. Rule for the calls: active = hit-call score of the fitted dose curve at least 0.9, where 1 is the maximum; inactive = score below 0.9.

Chain of Aryl hydrocarbon receptor (Homo sapiens) (P35869 whole entry, looked up): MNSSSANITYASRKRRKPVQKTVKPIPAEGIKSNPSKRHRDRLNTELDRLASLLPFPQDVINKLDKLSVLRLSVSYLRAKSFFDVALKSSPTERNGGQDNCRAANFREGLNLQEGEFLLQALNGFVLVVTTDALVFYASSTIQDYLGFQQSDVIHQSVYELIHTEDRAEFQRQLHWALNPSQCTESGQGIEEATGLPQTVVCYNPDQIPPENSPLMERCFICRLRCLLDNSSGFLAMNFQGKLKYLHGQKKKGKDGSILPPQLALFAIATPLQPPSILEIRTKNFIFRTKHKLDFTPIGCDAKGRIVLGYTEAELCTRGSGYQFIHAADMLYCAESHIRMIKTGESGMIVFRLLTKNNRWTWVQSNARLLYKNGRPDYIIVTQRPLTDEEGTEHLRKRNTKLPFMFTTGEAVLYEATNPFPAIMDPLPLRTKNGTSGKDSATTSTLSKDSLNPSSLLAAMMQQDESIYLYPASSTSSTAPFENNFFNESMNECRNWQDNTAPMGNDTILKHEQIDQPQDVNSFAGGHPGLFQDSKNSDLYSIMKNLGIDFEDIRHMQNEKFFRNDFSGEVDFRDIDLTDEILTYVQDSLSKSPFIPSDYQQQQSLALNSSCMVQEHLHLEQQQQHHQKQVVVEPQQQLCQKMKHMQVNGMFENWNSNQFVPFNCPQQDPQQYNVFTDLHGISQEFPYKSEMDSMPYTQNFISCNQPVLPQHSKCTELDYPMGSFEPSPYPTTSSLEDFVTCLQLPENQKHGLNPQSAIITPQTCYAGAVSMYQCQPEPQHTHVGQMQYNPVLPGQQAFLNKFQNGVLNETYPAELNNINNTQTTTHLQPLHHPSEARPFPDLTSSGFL
Chain of CCAAT/enhancer-binding protein beta (Homo sapiens) (P17676 whole entry, looked up): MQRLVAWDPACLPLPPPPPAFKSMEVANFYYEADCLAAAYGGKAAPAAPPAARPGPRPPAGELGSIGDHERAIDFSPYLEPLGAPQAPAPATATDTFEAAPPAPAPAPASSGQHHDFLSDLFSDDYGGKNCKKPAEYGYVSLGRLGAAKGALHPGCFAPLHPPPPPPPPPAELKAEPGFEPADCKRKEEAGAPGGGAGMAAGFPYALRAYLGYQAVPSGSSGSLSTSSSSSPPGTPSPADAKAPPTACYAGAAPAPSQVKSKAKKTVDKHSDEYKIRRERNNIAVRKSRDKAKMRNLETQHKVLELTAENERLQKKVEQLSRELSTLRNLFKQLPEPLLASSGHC

For the compound `COCc1cnc(C2=NC(C)(C(C)C)C(=O)N2)c(C(=O)O)c1` (centres undefined), the outcome in [1], in [2], in test [3], in test [4], in test [5] and in [6] was inactive. In addition, the call in [7], in [8], in test [9], in test [10], in test [11] and in test [12] was inactive. Besides, the compound was classed as inactive in [13], in test [14], in test [15], in [16], in test [17] and in [18].
Regarding `CCSC(=O)N1CCCCCC1`, the compound was classed as inactive in test [1], in test [2], in [3], in test [4], in test [5] and in test [6]. For the same compound, the compound was called inactive in test [7], in test [19], in [8], in [10], in test [12] and in test [13]. Moreover, the call in test [14], in test [15], in test [16], in test [17] and in [18] was inactive.
For orientation: AC50 means the concentration giving half of the maximal activity seen. As for `CCCCOCN(C(=O)CCl)c1c(CC)cccc1CC`, the AC50 in test [1] was 30.6 µM (active); in test [2], 113 µM (active); in test [3] it was 33.2 µM (active); in test [4], 181 µM (active); in [5] it was 10.6 µM (active); in test [7] it was 13.2 µM (active). Further, the AC50 in test [10] was 0.654 µM (active); in [11], 0.647 µM (active). Besides, the result in [6], in test [20], in test [8], in test [12], in test [13] and in test [14] was inactive. The call in test [15], in [16] and in test [17] was inactive.
With `CC1(C)C(C=C(Cl)Cl)C1C(=O)OC(C#N)c1cccc(Oc2ccccc2)c1` (centres undefined), the call in test [1], in test [2], in test [3], in [4], in test [5] and in test [6] was inactive. In addition, the call in test [7], in test [8], in test [10], in [12], in [14] and in test [15] was inactive. The call in [17] and in test [18] was inactive. For the same compound, the AC50 in test [13] was 30.3 µM (active).
For the compound `O=c1n(Cl)c(=O)n(Cl)c(=O)n1Cl`, the outcome in test [1], in [2], in test [3], in [4], in test [5] and in test [6] was inactive. The compound was called inactive in [7], in test [19], in test [8], in test [10], in [11] and in test [12]. For the same compound, the result in [13], in [15], in test [16], in test [17] and in test [18] was inactive. Besides, the AC50 in test [14] was 19.6 µM (active).
Turning to `N#Cc1c[nH]cc1-c1cccc2c1OC(F)(F)O2`, the AC50 in test [1] was 13 µM (active); in test [2], 16.1 µM (active); in [8], 3.5 µM (active); in [10], 10.8 µM (active); in test [11] it was 8.24 µM (active); in [12], 29 µM (active). Further, the AC50 in test [13] is 1.19 µM (active); in test [17] it was 22.2 µM (active). In addition, the compound was classed as inactive in [3], in [4], in test [6], in test [7], in [19] and in test [15].
Take `CC(C)Nc1nc(Cl)nc(NC(C)C)n1`: the result in [1], in test [2], in test [3], in test [4], in [6] and in [7] was inactive. The call in test [20], in test [8], in test [10], in test [11], in [12] and in [13] was inactive. The outcome in [14], in test [15] and in test [17] was inactive.
